Shown are actives, neighbours in structure and some others; about 7.7% of the full set was active somewhere.
Sm TGR inh – inhibitors of Schistosoma mansoni thioredoxin glutathione reductase | 360,000 compounds, 3% hits | purified TGR, DTNB reduction, TNB absorbance 405 nm | Potency, µM (series often up to 114 µM), without a hit: at the highest dose activity change, negative = inhibition, hits mostly inhibitors; further: potency means the concentration at half of the fitted maximal effect; nearly all actives have a fitted effect of over 60% in size
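First, TGR (20 nM dispensed) and NADPH were mixed with compound. Second, a 15 min room-temperature incubation followed. Third, further NADPH and then DTNB were added to start the reaction. Finally, TNB absorbance was monitored kinetically.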
FMDV inh – antivirals against foot and mouth disease virus | FMDV antiviral cell-based qHTS | Potency, µM (top dose mostly 57.9 µM), for the others: at the top dose activity change, negative = inhibition, hits mostly inhibitors | 410,000 compounds, 1.2% hits; calls by dose curve; tested in HEK293T cells; further: read-out not given here; potency means the concentration at half of the fitted maximal effect; nearly all actives have a fitted effect of over 45% in size
Tb PYK inh – blocks Trypanosoma brucei pyruvate kinase. 410,000 compounds, 0.12% hits. Potency, µM (top dose mostly 76.8 µM), inactives show at the highest dose activity, negative = inhibition, hits mostly inhibitors. TbPYK enzyme, Kinase-Glo Plus ATP luminescence, 45 min. AID 624173. Q57TT1; further: potency means the concentration at half of the fitted maximal effect; nearly all actives have a fitted effect of over 50% in size
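TbPYK + substrate in 50 mM TEA pH 7.2, 100 mM KCl, 10 mM MgCl2, 0.05% BSA, 0.01% Tween-20; cpd pinned; ADP 130 uM final; 45 min RT; Kinase-Glo Plus 10 min; luminescence endpoint.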
HCMV inh – human cytomegalovirus inhibition; HFF cells, HCMV-luciferase reporter, 72 h; hits give low values; activity change, negative = inhibition, % at 57.5 µM; 410,000 compounds, 4.5% hits; AID 1259415; in the data active means activity change below about -60%; inconclusive means no clear call, values can overlap the other calls; inactive means above about -39%
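Inhibition of viral replication was scored as loss of reporter luminescence in HFFs infected with HCMV-luciferase (MOI 1 PFU/cell) for 72 h; compounds tested at 2 doses, normalized to buffer and Salinomycin controls.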
Giardia FBPA inh – blocks Giardia fructose-bisphosphate aldolase activity. A8B2U2. 290,000 compounds, 0.71% hits. Potency, µM (top dose mostly 59.6 µM), inactives show at the highest dose activity, negative = inhibition, most hits filed as inhibitors. purified Giardia FBPA. AID 2451; further: potency means the concentration at half of the fitted maximal effect; nearly all actives have a fitted effect of over 55% in size
Target sequence (A8B2U2 whole entry, looked up): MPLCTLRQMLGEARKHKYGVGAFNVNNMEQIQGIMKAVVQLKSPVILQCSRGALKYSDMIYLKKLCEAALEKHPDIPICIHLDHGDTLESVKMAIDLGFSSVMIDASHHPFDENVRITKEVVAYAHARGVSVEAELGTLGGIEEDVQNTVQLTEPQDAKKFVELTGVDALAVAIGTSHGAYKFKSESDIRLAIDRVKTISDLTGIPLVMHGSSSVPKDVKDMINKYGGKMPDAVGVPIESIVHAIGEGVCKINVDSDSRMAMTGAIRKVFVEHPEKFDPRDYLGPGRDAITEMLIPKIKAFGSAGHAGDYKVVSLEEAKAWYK
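40 nM FBPA preincubated 10 min at RT with compound (up to 57.5 uM final), then substrate plus GAPDH/TPI/NAD/arsenate coupling and diaphorase/resazurin added. Fluorescence read after 20 min at RT, 525/598 nm.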
RE007 growth inh – less growth of the S. pombe RE007 Vpr strain | S. pombe RE007 Vpr strain, BacTiter-Glo ATP luminescence, 24 h | Potency, µM (highest dose often 92.2 µM), without a hit: at the highest dose activity change, negative = less growth, hits mostly inhibitors | 360,000 compounds, 0.21% hits; active means well fitted falling curve with a large enough effect; inconclusive means small, poorly fitted or top-dose-only effect; inactive means no such curve, though single readings can be large or run the other way; further: potency means the concentration at half of the fitted maximal effect; nearly all actives have a fitted effect of over 50% in size
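Fission yeast RE007 carrying one integrated HIV-1 vpr copy, seeded at OD 0.01 in PMG+AL medium with 23 nL pinned compound. Grown 24 h at 30 degrees; viability read by BacTiter-Glo luminescence after 5 min.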
Starred values were filed as active, the others as inactive; ? = inconclusive; nt = no result given; + = active, no number; [ ] = remark or other dose. Unless noted, the call rests on the fitted dose curve; in most records, active means well fitted curve in the direction sought with a large enough effect; inconclusive means small, poorly fitted or top-dose-only effect, or another doubt; inactive means no such curve, though single readings can be large; an effect the other way counts as inactive or inconclusive. On the % scale 0 is the no-effect control and ±100 the full control effect.

SMILES | Sm TGR inh | FMDV inh | Tb PYK inh | HCMV inh | Giardia FBPA inh | RE007 growth inh
CCOc1ccccc1N(CC(=O)Nc1ccccc1)S(=O)(=O)c1ccccc1 | -18.2% | 10.0% | -1.9% | -97.7* | 4.6% | -9.1%
CCc1cc(-c2nnn(CCC3COCCO3)c2CC)ccc1-c1cn(Cc2ccccc2)nn1 (stereo not given) | nt | ? | 0.8% | -83.1* | nt | -12.5%
O=C(CN1CCN(c2ccccc2)CC1)Nc1nccs1 | 5.7% | -10.4% | 5.0% | -31.6 | -14.9% | -0.4%
CC1(C)CC(=O)C(C=NCCN2CCOCC2)=C(O)C1 | ? | nt | 6.2% | -28.9 | -1.1% | 2.6%
CC(C)Cn1c(N)c(C(=O)COC(=O)/C=C/c2ccccc2)c(=O)n(C)c1=O | -7.0% | 15.8µM* | 0.8% | -75.9* | nt | -14.3%
CC(=O)Nc1ccc2nc(CN3CCN(CC=C(C)C)C(CCO)C3)ccc2c1 (stereo not given) | 20µM* | -18.0% | -0.6% | -32.7 | 19.2% | 2.1%
O=C1CS/C(=N/N=C/c2ccccc2)N1Cc1ccco1 | 39.8µM* | -0.7% | 4.9% | 5.2 | -0.5% | -22.3%
COCCn1c(SCC(=O)NC2CCCC2)nc2ccccc2c1=O | 5.5% | -13.1% | 0.7% | -99.7* | nt | 4.9%
COc1cccc(C(=O)OCC(=O)NC23CC4CC(CC(C4)C2)C3)c1 | nt | -16.0% | 0.3% | ? | nt | 1.8%
O=C(NCCCN1CCOCC1)c1sc2cc([N+](=O)[O-])ccc2c1Cl | -20.1% | -7.5% | ? | 15.7 | 2.51µM* | -0.1%
COc1cc(OC)cc(C(=O)NNC(=O)C2CSC3(C)CCC(=O)N23)c1 (stereo not given) | -0.7% | -11.1% | 0.5% | -17.7 | nt | 15.3%
COc1cc(C(=O)Nc2nc3c(s2)Cc2c(Br)ccc(OC)c2-3)cc(OC)c1OC | -10.8% | -4.5% | -9.8% | -11.9 | nt | nt
O=c1[nH][nH]c2c([N+](=O)[O-])ccc(F)c12 | nt | nt | nt | -61.5* | nt | nt
CSc1nc(C(=O)NCc2nc(-c3cccc(NC(=O)c4ccccn4)c3)oc2C)cs1 | nt | 13.8% | nt | nt | nt | nt
Cc1ccc(-n2ncc3c(Nc4cccc(C)c4C)ncnc32)cc1 | 0.7% | -15.7% | -2.8% | 32.8 | nt | nt
CC(C)c1ccc(CN2C(=O)C(n3ccc4ccccc43)c3ccccc32)cc1 (stereo not given) | nt | nt | nt | -12.1 | nt | nt
Cc1cccc(N2C(=O)NC(=O)/C(=C\C=C\c3ccco3)C2=O)c1 | ? | 7.08µM* | -14.1% | 0.0 | -10.4% | 7.8%
Cc1cc(C)cc(C(=O)Nc2c3c(nn2-c2ccccc2C)CS(=O)(=O)C3)c1 | -34.8% | -2.6% | 2.2% | -9.5 | nt | nt
COc1cccc(COc2ccc3c(C)cc(=O)oc3c2)c1 | 2.6% | 28.4% | -4.4% | 68.1 | 0.3% | 3.6%
COC(=O)NC(c1ccccc1)c1c[nH]c2ccc(OC)cc12 (stereo not given) | nt | nt | nt | nt | -3.9% | nt
COc1ccc(Nc2cc(Nc3cc(OC)c(OC)c(OC)c3)ncn2)cc1 | 8.3% | ? | 1.1% | -89.9* | 6.7% | -3.0%
COc1ccc(C(=O)N2CCN(c3ccccn3)CC2)cc1[N+](=O)[O-] | 4.0% | -27.8% | 2.3% | -80.1* | 4.8% | -0.6%
COc1cc2c(cc1NC(=O)Nc1ccc(C)cc1)oc1ccccc12 | -1.2% | 10.1% | 2.0% | 21.9 | -3.7% | -19.1%
CCCC(=O)N(Cc1cc(=O)[nH]c2ccccc12)c1ccc(C)cc1C | -2.8% | -21.4% | 0.0% | 17.0 | 1.6% | 2.0%
C/C(=N\NC(=O)Cc1cccn1C)c1ccco1 | 39.8µM* | -12.5% | 1.0% | 12.4 | -11.4% | 0.9%
SMILES | Sm TGR inh | FMDV inh | Tb PYK inh | HCMV inh | Giardia FBPA inh | RE007 growth inh
Cc1ccc2c(c1)CCCN2C(=O)c1c(C)noc1C | -9.3% | 9.9% | 3.4% | -35.8 | 1.7% | 5.0%
COc1ccc(-c2nsc3c(N4CCCCC4C)ncnc23)cc1 (stereo not given) | nt | 0.0316µM* | 4.3% | -97.1* | -0.3% | -16.0%
O=C1CN(C(=O)COc2ccc(Cl)cc2Cl)C(c2ccccc2)c2cc(F)ccc2N1 (stereo not given) | 5.5% | ? | 0.6% | ? | nt | nt
CCOc1cccc(/C=C(/C#N)c2nc3ccccc3[nH]2)c1OCC(=O)O | 0.3% | -11.7% | -8.7% | -101.3* | -12.3% | 7.8%
Cc1cc(=O)[nH]c(SCC(=O)Nc2ccc(S(N)(=O)=O)cc2)n1 | -0.9% | 0.2% | -5.7% | -61.4* | -11.6% | 6.5%
NC(=O)c1c(Br)n(C2OC(CO)C(O)C2O)c2ncnc(N)c12 (stereo not given) | nt | -21.3% | -4.1% | -83.0* | nt | -0.6%
COc1ccc(S(=O)(=O)NCc2ccncc2)cc1OC | 0.0% | 19.5% | -2.1% | -64.6* | 1.3% | -13.6%
COc1cc2c3c(c1)C(C)=CC(C)(C)N3C(=O)C2=O | 4.1% | 29.8% | -5.4% | -84.6* | -9.2% | -8.3%
COc1ccc2c(C)c(CCC(=O)NCc3ccccc3OC)c(=O)oc2c1 | 4.2% | -5.8% | 0.0% | -11.9 | nt | nt
Nc1c(C(=O)CSc2nc3ccccc3o2)c(=O)[nH]c(=O)n1C1CC1 | -1.4% | 1.5% | 1.7% | + | nt | 2.5%
CN1/C(=C\C(=O)c2cncc(Br)c2)C(C)(C)c2ccccc21 | -16.6% | ? | -2.8% | -72.7* | -20.2% | ?
CC1=C(C(=O)Nc2cc(C(=O)N3CCC(C)CC3)ccc2C)SCCO1 | -4.9% | -7.9% | 1.7% | -63.4* | nt | 7.2%
C/C(=N\NC(=O)c1cc(Br)ccc1O)c1ccccn1 | 0.8% | -28.8% | 4.8% | 39.1 | -5.1% | -12.8%
COc1ccc(O[C@H]2C=C[C@@H](c3ccccc3)O[C@H]2COC(=O)CC/C(C)=N\O[C@@H](C)c2cn([C@H](CO)Cc3ccccc3)nn2)cc1 | nt | nt | nt | nt | -0.2%[12.9 µM] | nt
COc1cc(N)c(Cl)cc1C(=O)OCC(=O)NCC1CCCO1 (stereo not given) | nt | -20.5% | 0.1% | -13.6 | nt | 4.0%
Cc1ccc2nc(Nc3cccc(C(F)(F)F)c3)c3nnnn3c2c1 | -2.3% | -17.7% | 3.4% | 9.5 | nt | nt
Cn1nnnc1SCCCNCc1ccc(-c2ccc(Br)cc2)o1 | ? | 44.1% | -5.6% | -10.6 | nt | nt
Cc1cccc(CNc2ncncc2-c2cccc(NS(C)(=O)=O)c2)c1 | nt | -9.0% | nt | nt | -0.3% | nt
Cc1cc2cc(CCNS(=O)(=O)c3ccc(Br)cc3)c(=O)[nH]c2cc1C | -5.8% | -29.6% | -3.2% | 36.7 | nt | nt
O=C(NCc1cccc(Br)c1)c1ccc(-n2cnc3cccnc32)cc1 | -8.0% | -0.5% | 5.5%[15.4 µM] | ? | nt | nt

Screens from PubChem.
